From PubChem BioAssay AID435005 (Broad Institute, 2010)
The whole screen tested about 300,000 compounds, of which about 2,400 (0.8%) were called active.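 Rule for the calls: active = Every replicate reaches about 75%, or at least half do and their mean reaches it too (limit read from the data); inconclusive = At least half of replicates reach the limit but their mean does not; inactive = Under half of replicates reach the limit.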 Shown is part of a subset that was picked to be rich in actives.

Experiment: INS-1E beta cell survival under cytokines – luminescence, primary screen (AID 435005);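 note: 0% = cytokine-treated negative control wells and 100% = positive control rescue; higher means more ATP so stronger rescue from cytokine killing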
Conditions: INS-1E cytokine-induced death, ATP luminescence, 48 h; active compounds read high; percent of positive-control rescue, neutral wells zero; concentration not given here
With `C#CCOCCOCCOCCNc1nc(N2CCN(C(=O)C([C@@H](C)O)n3cc([C@@H](N)CCCCN)nn3)CC2)nc(N2CCN(C(=O)[C@H](CCCCN)n3cc(CN)nn3)CC2)n1` (stereo not given in full) the protection from apoptosis was 0.272% (inactive).
With `Cc1ccc(-c2nn(-c3ccccc3)cc2/C=C/C(=O)Nc2cccc(S(N)(=O)=O)c2)cc1` the protection from apoptosis was 120% (active).
With `CC(=O)c1c(C)oc2ccc(NS(=O)(=O)c3ccc(C(=O)O)cc3)cc12` the protection from apoptosis was -1.56% (inactive).
In the case of `O=C(Cc1ccc2c(c1)CCCC2)Nc1ccccc1Cl`, the protection from apoptosis is reported as 9.68% (inactive).
With `COc1cc(C(=O)NC2CCN(C)CC2)ccc1Nc1ncc2c(n1)N(C1CCC(O)CC1)CCC(=O)N2C` (stereo not given) the protection from apoptosis was -0.596% (inactive).
For `CCn1nc(C(=O)NNS(=O)(=O)c2cc(/C=C/C(=O)O)cc(OC)c2OC)c2ccccc2c1=O`, the protection from apoptosis was 0.598% (inactive).
In the case of `O=[N+]([O-])/C=C/c1ccc2c(ccn2Cc2ccccc2)c1`, the protection from apoptosis is reported as 102% (active).
With `COc1ccc(NC(=O)CN(C)CC(=O)Nc2cccc(C(F)(F)F)c2)cc1` the protection from apoptosis was -3.94% (inactive).
For `Cc1cc(C)nc(N/N=C/c2c(CO)cnc(C)c2O)n1`, the protection from apoptosis was -3.01% (inactive).
With `Cc1ccc(C)c(S(=O)(=O)N2CCN(C(=O)Nc3ccccc3)CC2)c1` the protection from apoptosis was -4.43% (inactive).
For `CC(=O)Nc1ccc(S(=O)(=O)NCC(=O)OCC(=O)c2ccc[nH]2)cc1`, the protection from apoptosis was 0.385% (inactive).
For `O=C(Nc1c2c(nc3ccccc13)CCCC2)c1ccccc1Br`, the protection from apoptosis was -2.43% (inactive).
In the case of `Fc1ccc(/C=N/Nc2nc(-c3cccnc3)nc3ccccc23)cc1`, the protection from apoptosis is reported as 12.4% (inactive).
With `COC(=O)[C@]1(CC(C)C)N[C@H](c2ccc(SC3CCCCC3)cc2)[C@@H]2C(=O)N(C)C(=O)[C@@H]21` the protection from apoptosis was 2.66% (inactive).
For `CC(OC(=O)c1cc2ccccc2[nH]1)C(=O)N(C)c1ccccc1` (stereo not given), the protection from apoptosis was -1.05% (inactive).
For `CCOC(=O)/C(=C\c1ccc([N+](=O)[O-])cc1)C(=O)c1cc(C(C)=O)c(Nc2ccccc2)s1`, the protection from apoptosis was 107% (active).
With `Cc1ccc(Cl)cc1NC(=O)c1ccccn1` the protection from apoptosis was -1.51% (inactive).
With `c1ccc(CN2CCC(N=C3NN=C(c4ccc5c(c4)OCCO5)CS3)CC2)cc1` the protection from apoptosis was -0.528% (inactive).
With `S=c1[nH]nc(-c2cc(-c3ccccc3)n[nH]2)n1/N=C/c1c2ccccc2cc2ccccc12` the protection from apoptosis was 10.1% (inactive).
With `CC(OC(=O)c1c(F)cccc1F)C(=O)NCCC1=CCCCC1` (stereo not given) the protection from apoptosis was -3.37% (inactive).
In the case of `COc1cc(/C=C/C(=O)OCC(=O)NCCCc2ccccc2)ccc1O`, the protection from apoptosis is reported as -1.98% (inactive).
In the case of `OCCNc1nc(Nc2ccc(Cl)c(Cl)c2)nc2ccccc12`, the protection from apoptosis is reported as 89.8% (active).
With `COc1ccc(N(C(=O)c2cccnc2)S(=O)(=O)c2ccc(OC)c(OC)c2)cc1` the protection from apoptosis was -3.31% (inactive).
For `O=C(/C(=C/c1cccc(Cl)c1)c1nc2ccccc2[nH]1)c1ccccc1`, the protection from apoptosis was 101% (active).
With `O=C(C[C@H]1C/C=C\C[C@@H](NC(=O)OCC2c3ccccc3-c3ccccc32)C(=O)O[C@@H](c2ccccc2)CNC1=O)N[C@H](CO)Cc1ccccc1` the protection from apoptosis was 54.4% (inactive).
In the case of `Cc1ccc2nc(-c3ccc(NC(=O)c4cccnc4)cc3)oc2c1`, the protection from apoptosis is reported as 106% (active).
For `O=C(Nc1nc2ccc([N+](=O)[O-])cc2s1)c1ccc(S(=O)(=O)N2CCCc3ccccc32)cc1`, the protection from apoptosis was 113% (active).
For `COc1ccc2nc3n(c(=O)c2c1)-c1cc(C)ccc1C(=O)NC3Cc1ccc(O)cc1` (stereo not given), the protection from apoptosis was 9.76% (inactive).
With `CCOc1ccc(NC(=O)c2ccccc2NS(C)(=O)=O)cc1` the protection from apoptosis was 0.287% (inactive).
For `COc1ccccc1N(CC(=O)Nc1ccc(C)cc1Cl)S(=O)(=O)c1cccs1`, the protection from apoptosis was -11% (inactive).
In the case of `CCC(CO)Oc1cc(NC(=O)c2cccc3ccccc23)c2ncn(C(C)C)c2c1` (stereo not given), the protection from apoptosis is reported as 4.17% (inactive).
In the case of `Cc1ccc(S(=O)(=O)N2CCN(C(=O)CN3C(=O)NC(C)(c4ccc(Cl)cc4)C3=O)CC2)c(C)c1` (stereo not given), the protection from apoptosis is reported as 0.524% (inactive).
With `COC(=O)[C@]1(Cc2ccccc2)N[C@H](CN(C)S(=O)(=O)c2ccc(F)cc2)[C@@H]2C(=O)N(Cc3ccccc3)C(=O)[C@@H]21` the protection from apoptosis was 10.3% (inactive).
In the case of `CC(CNC(=O)Cn1cnc2c(OCc3ccccc3)ncnc21)c1ccccc1` (stereo not given), the protection from apoptosis is reported as 0.936% (inactive).
For `Nc1ccc(Nc2ccccc2)cc1`, the protection from apoptosis was 78% (active).
With `CCCc1nnc(SCC(=O)Nc2ccc(C(=O)OCC)cc2)o1` the protection from apoptosis was 1.98% (inactive).
For `COCCN(Cc1ccccc1)C(=O)Cc1ccc(S(=O)(=O)N2CCOCC2)s1`, the protection from apoptosis was -6.29% (inactive).
With `O=C(N/N=C/c1ccoc1)c1ccc(Cl)cc1Cl` the protection from apoptosis was -6.52% (inactive).
With `Cc1cccc(NC(=O)Nc2cccc(Oc3c(F)c(F)c(F)c(F)c3F)c2)c1` the protection from apoptosis was 99.2% (active).
For `Cc1ccc(OCCCn2c(=O)oc3ccccc32)cc1`, the protection from apoptosis was 1.16% (inactive).
For `CCc1ccc(OCC2c3cc(OC)c(OC)cc3CCN2C(C)=O)cc1` (stereo not given), the protection from apoptosis was -2.37% (inactive).
In the case of `C/C(=N\NC(=O)c1ccoc1C)c1ccccc1O`, the protection from apoptosis is reported as 79.7% (active).
For `Cc1ccc(C(=O)O)cc1NC(=O)c1ccc(Cn2nc(C)c(Cl)c2C)o1`, the protection from apoptosis was 1.11% (inactive).
In the case of `Cc1ccc(Oc2nc(-c3ccccn3)nc3ccccc23)cc1`, the protection from apoptosis is reported as 101% (active).
With `Cc1cc(=O)[nH]c(SCC(=O)N2c3ccccc3CC2C)n1` (stereo not given) the protection from apoptosis was -8.13% (inactive).
With `Cc1ccc(NC(=O)Cn2cnc3c(OCc4ccccc4)ncnc32)cc1C` the protection from apoptosis was -4.68% (inactive).
For `O=C(CN1C(=O)NC2(CCCCCC2)C1=O)Nc1ccc([N+](=O)[O-])cc1`, the protection from apoptosis was 0.997% (inactive).
With `COc1cc(OC)c(OC)cc1/C=N/Nc1ncnc2c1[nH]c1ccc(C)cc12` the protection from apoptosis was 6% (inactive).
In the case of `COc1ccc(NC(=O)/C(Cl)=C(/Cl)S(=O)Cc2ccc(C)cc2)cn1` (stereo not given), the protection from apoptosis is reported as 106% (active).
For `CCCCCCCCCCOC(=O)Cn1c(COc2ccc(C)cc2)[n+](C)c2ccccc21`, the protection from apoptosis was 112% (active).
For `COc1ccc(C)cc1S(=O)(=O)N1CCN(S(=O)(=O)c2cc(C(=O)O)ccc2C)CC1`, the protection from apoptosis was -3.1% (inactive).
With `O=C(Cn1cnc2c(OCc3ccccc3)ncnc21)NCc1nc2ccccc2[nH]1` the protection from apoptosis was -9.45% (inactive).
For `O=C(CN1C(=O)NC2(CCCCCC2)C1=O)NCc1ccc(F)cc1`, the protection from apoptosis was -3.82% (inactive).
In the case of `O=C(Cc1nc2ccccc2[nH]c1=O)c1ccc(Cl)cc1`, the protection from apoptosis is reported as -0.338% (inactive).
For `CCOC(=O)c1ccccc1C(=O)N1CCOCCOCCOCC1`, the protection from apoptosis was 0.0542% (inactive).
For `CN(Cc1ccc(CNC[C@H]2O[C@@H](n3cnc4c(N)ncnc43)[C@H](O)[C@@H]2O)o1)S(C)(=O)=O`, the protection from apoptosis was -10.1% (inactive).
For `CCCCCCSc1ccc(-c2nc3ccc(Cl)cn3c2NCc2ccccc2)cc1`, the protection from apoptosis was -14.3% (inactive).
In the case of `CC1CCCC(C)N1C(=O)COC(=O)COc1ccccc1C#N` (stereo not given), the protection from apoptosis is reported as -0.693% (inactive).
With `CCOC(=O)c1c(-c2ccc(C)cc2)csc1/N=C(\C)C1=C(O)c2ccccc2C1=O` the protection from apoptosis was -5.12% (inactive).
For `CC(NC(=O)COC(=O)c1ccc2ccccc2n1)c1ccccc1` (stereo not given), the protection from apoptosis was -4.86% (inactive).
